According to PubChem BioAssay AID485360 (National Center for Advancing Translational Sciences (NCATS), 2010):
Out of some 230,000 compounds screened, about 1,500 (0.65%) were called active. About 3% were inconclusive and are not listed. The entries come from a sample that favours actives as a whole. A number with no mark means an inactive call. Calls follow the shape of the dose curve; as a rule, active = well fitted inhibition curve with a large enough effect; inconclusive = small, poorly fitted or top-dose-only effect; inactive = no such curve, though single readings can be large or run the other way.

Molecular target: Lethal(3)malignant brain tumor-like protein 1 (Homo sapiens) (UniProt Q9Y468)
Sequence (Q9Y468 whole entry, looked up): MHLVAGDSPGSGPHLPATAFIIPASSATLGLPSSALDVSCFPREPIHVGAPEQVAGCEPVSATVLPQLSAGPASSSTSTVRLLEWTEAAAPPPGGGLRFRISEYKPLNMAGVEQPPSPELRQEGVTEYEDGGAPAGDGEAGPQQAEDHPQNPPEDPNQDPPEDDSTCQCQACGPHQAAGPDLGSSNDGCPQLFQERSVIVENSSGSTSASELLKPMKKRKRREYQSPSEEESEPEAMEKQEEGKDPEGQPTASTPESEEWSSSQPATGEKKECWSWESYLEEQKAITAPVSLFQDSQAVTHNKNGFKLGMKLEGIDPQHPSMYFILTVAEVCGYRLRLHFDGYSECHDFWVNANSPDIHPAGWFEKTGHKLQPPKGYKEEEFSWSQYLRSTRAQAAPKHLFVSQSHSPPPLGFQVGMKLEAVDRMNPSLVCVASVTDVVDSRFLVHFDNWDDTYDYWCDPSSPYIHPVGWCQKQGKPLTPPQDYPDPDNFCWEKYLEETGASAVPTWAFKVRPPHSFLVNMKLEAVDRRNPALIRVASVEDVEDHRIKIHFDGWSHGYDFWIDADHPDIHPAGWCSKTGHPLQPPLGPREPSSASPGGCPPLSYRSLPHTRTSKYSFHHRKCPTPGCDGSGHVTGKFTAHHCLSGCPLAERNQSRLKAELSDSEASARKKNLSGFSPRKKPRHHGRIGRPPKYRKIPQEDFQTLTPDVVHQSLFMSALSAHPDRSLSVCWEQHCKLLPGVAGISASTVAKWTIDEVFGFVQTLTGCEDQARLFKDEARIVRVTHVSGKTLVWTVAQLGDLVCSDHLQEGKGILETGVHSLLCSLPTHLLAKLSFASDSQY
Experiment: qHTS Assay for the Inhibitors of L3MBTL1; also: nearly all actives have a fitted effect of over 60% in size
Conditions: AlphaScreen L3MBTL1–H3K9me1 peptide binding; series mostly up to 57.1 µM; activity, negative = inhibition: at the top concentration
Description: The histone code is comprised of many post-translational modifications that occur mainly in histone tail peptides. The identity and location of these marks are read by a variety of histone binding proteins that are emerging as important regulators of cellular differentiation and development and are increasingly being implicated in numerous disease states. Small molecule probes that disrupt the interaction between histone binding proteins and chromatin would enable a systematic chemical biology study of proteins that read the histone code and could potentially reveal new targets for drug discovery. However, no such small molecules are known. This dearth of quality molecular probes can largely be attributed to the novelty of the target class and the lack of screening assays. This proposal details the development of the first high-throughput screening assay for the discovery of inhibitors of methyl-lysine binding proteins and how it can be be used to initiate a full-scale discovery effort for antagonists of histone binding proteins. Specifically, this work focuses on an AlphaScreen(tm)-based HTS assay for Malignant Brain Tumor (MBT) domain-containing proteins, which bind to the lower methylation states of lysine residues present in histone tail peptides.
To each well, 2 uL of L3MBTL1 protein (final 50 nM) and 1 uL biotinylated histone peptide monomethylated at Lys9 [b-AHA-H3(1-15)K9me1] (final 75 nM) was added using a nanoliter dispenser. Formation of a protein-peptide complex proceeded at room temperature for 30 min. A Kalypsys pin-tool was employed to transfer 23 nL of library compound solution in DMSO to each well. Cefsulodin, found in a pilot screen of the LOPAC library to be a weak inhibitor of L3MBTL1 binding, was used as an intraplate control with a 16-point titration in duplicate. Following a 30 min incubation of the protein-peptide complex with compounds at room temperature, a mixture of 40 ug/mL each streptavidin-coated donor and nickel chelate acceptor AlphaScreen beads (final 10 ug/mL) was added in a 1 uL dispense for a final volume of 4 uL. Plates were incubated, protected from the light for 30 min at room temperature. Microplates were then be read on an EnVision multilabel plate reader using the 1,536 plate HTS AlphaScreen aperture (excitation time 80 ms, measurement time 240 ms).
% is scaled to controls: 0 for no effect and ±100 for the full control effect; potency is read from the fitted curve at half-maximal effect.

Compound	Potency	activity, negative = inhibition [%]
O=C1NC(=O)N(c2ccccc2)C(=O)/C1=C/c1ccc([N+](=O)[O-])s1	17.8 µM (active)	
Cc1cccc(N2C(=O)NC(=O)/C(=C\c3cnn(-c4ccccc4)c3)C2=O)c1		-3.83
COc1cccc(N2C(=O)NC(=O)/C(=C\c3ccc([N+](=O)[O-])s3)C2=O)c1	20 µM (active)	
O=C(NC(=S)N1C[C@H]2C[C@H](C1)c1cccc(=O)n1C2)c1ccc(F)cc1		4.52
C[C@]12CCC3C(CC[C@H]4C[C@@H](O)CC[C@]34C)C1C[C@@H](O)[C@H]2O (stereo not given in full)		2.44
COC(=O)C1=C(c2ccc(C(C)=O)cc2)C[C@@H]2CC[C@H]1N2C(=O)NCCNC(C)=O		3.36
COC(=O)C1=C(c2ccc3ccccc3c2)C[C@@H]2CC[C@H]1N2C(=O)NCCO		11.1
COc1ccc(-c2nn(CCC#N)cc2C(=O)Nc2ccc(C(C)=O)cc2)cc1		-7.02
CN(C)CCN(CC1CCCN(Cc2ccccc2F)C1)C(=O)Cc1ccc(F)c(F)c1 (stereo not given)		-3.82
COCCNC(=O)CN1C2CCC1CC(O)(c1cccnc1)C2 (stereo not given)		-0.317
Cc1cc(/C=C2/C(=O)NC(=O)N(Cc3ccco3)C2=O)c(C)n1-c1ccc(C(=O)O)cc1	15.8 µM (active)	
CCN(CC)C(=O)Oc1ccc(NC(=O)N2CCOCC2)cc1		-2.49
Cc1c(C(=O)O)cccc1-n1c(C)cc(/C=C2\C(=O)NC(=O)N(c3ccc4c(c3)OCO4)C2=O)c1C	14.1 µM (active)	
O=C(OCC1O[C@@H](OC(=O)c2cc(O)c(O)c(O)c2)[C@@H](OC(=O)c2cc(O)c(O)c(O)c2)[C@@H](OC(=O)c2cc(O)c(O)c(O)c2)[C@@H]1OC(=O)c1cc(O)c(O)c(O)c1)c1cc(O)c(O)c(O)c1 (stereo not given in full)	0.178 µM (active)	
Cn1cc(C(=O)OCC(=O)N2CCCC2)c2ccccc21		6.7
Cc1nc2ccccc2c(=O)n1-c1ccc(Cl)cc1Cl		4.09
O=c1[nH]c(O)c(C=Nc2cc(F)cc(F)c2)c(=O)[nH]1		2.62
COC(=O)[C@@H]1C(OC(=O)c2ccccc2)CC2CCC1N2C (stereo not given in full)		-1.9
Cc1ccnc(-n2c(C)cc(/C=C3\C(=O)NC(=S)N(C)C3=O)c2C)c1		-11.1
CCN(CC)c1ccc([N+](=O)[O-])c2cccnc12	10 µM (active)	
COC(=O)C1=C(c2ccc(F)cc2F)C[C@@H]2CC[C@H]1N2C(=O)NC1CC1		6.1
Oc1ccc2c3c1OC1[C@H](O)CC[C@@]4(O)[C@@H](C2)N(CC2CC2)CC[C@]314 (stereo not given in full)	inactive	
Cc1c(Oc2cc(NN3CCCCC3)c([N+](=O)[O-])cc2[N+](=O)[O-])cccc1[N+](=O)[O-]		33
COC(=O)C1=C(c2ccc(F)cc2OCc2ccccc2)C[C@@H]2CC[C@H]1N2C(=O)NCc1ccc(OC)c(OC)c1		-18.1
Cc1ccccc1N1C(=O)NC(=O)/C(=C\c2cc(C)n(C)c2C)C1=O		-4.84
COC(=O)C1=C(c2ccc(Cl)c(C(F)(F)F)c2)C[C@@H]2CC[C@H]1N2C(=O)NC1CC1		0.885
CN(C)C(=O)Oc1ccc(NC(=O)N2CCOCC2)cc1		7.02
Cc1ccc(-n2c(C)cc(/C=C3\C(=O)NC(=O)N(C)C3=O)c2C)cc1C		-20.4
O=C1NC(=O)N(c2ccc(F)cc2)C(=O)/C1=C/c1ccc2c(c1)CCCN2Cc1ccccc1		-2.39
O=C(c1ccccc1[N+](=O)[O-])N1CCC2(CC1)OCCO2		4.07
